VACV mCherry inh – inhibitors of vaccinia virus infection (mCherry reporter signal). Vaccinia virus mCherry reporter infection, fluorescence. hit rate 0.63% among 310,000. Potency, µM (series often up to 36.5 µM), for the others: at the highest dose activity change, negative = inhibition, usual class: inhibitors; calls by dose curve; tested in A549 cells; also: potency is read from the fitted curve at half-maximal effect; nearly all actives have a fitted effect of over 35% in size
FMDV antiviral – antivirals against foot and mouth disease virus | FMDV antiviral cell-based qHTS | Potency, µM (series often up to 57.9 µM), for inactives: at the highest dose activity change, negative = inhibition, actives largely listed as inhibitors | hit rate 1.2% among 410,000; calls by dose curve; tested in HEK293T cells; also: read-out not given here; potency is read from the fitted curve at half-maximal effect; nearly all actives have a fitted effect of over 45% in size
VACV Venus inh – vaccinia inhibition (Venus reporter); Vaccinia virus Venus reporter expression, fluorescence; Potency, µM (highest dose often 36.5 µM), for inactives: at the top dose activity change, negative = inhibition, most hits filed as inhibitors; hit rate 0.46% among 330,000; AID 720580; calls by dose curve; tested in A549 cells; also: potency is read from the fitted curve at half-maximal effect; nearly all actives have a fitted effect of over 30% in size
HCMV inh – inhibitors of human cytomegalovirus | HFF cells, HCMV-luciferase reporter, 72 h; stronger effect = lower value | activity change, negative = inhibition, % at 57.5 µM | hit rate 4.5% among 410,000; in the data active = activity change below about -60%; inconclusive = no clear call, values can overlap the other calls; inactive = above about -39%
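After 16 h attachment at 37C, HFF cells received test compound and HCMV-luciferase (1 PFU/cell); reporter luminescence read 72 h later, data normalized against buffer-only and known inhibitor Salinomycin.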
HCV inhibitor – inhibitors of hepatitis C virus infection; Huh7.5.1 HCVcc-Cre infection, luciferase reporter, 44 h; hit rate 3.4% among 340,000; Potency, µM (top dose mostly 41.8 µM), for the others: at the top dose activity change, negative = inhibition, usual class: inhibitors; active = well fitted inhibition curve with a large enough effect; inconclusive = small, poorly fitted or top-dose-only effect, or another doubt; inactive = no such curve, though single readings can be large or run the other way; also: potency is read from the fitted curve at half-maximal effect
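After 44 h co-culture of compound, cells and HCVcc-Cre (~0.5 moi), substrate is added for 15 min at room temperature and luciferase measured over 15 sec. Cells were seeded at 1,000/well and pre-cultured 4 h.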
* hit, by the source's call; i = inactive; ? = inconclusive; nt = no result given; ! = a repeat was not active. Compounds with a hit are over-represented: about 7.3% of the library has one in this group of screens. % is scaled to controls: 0 for no effect and ±100 for the full control effect.

SMILES	VACV mCherry inh	FMDV antiviral	VACV Venus inh	HCMV inh	HCV inhibitor
CC(=O)c1c(C)oc2c1cc(NS(=O)(=O)c1ccc(Cl)c(C)c1)c1ccccc12	-11%	-14%	-4%	27	nt
CC(C)c1nnc(NC(=O)c2nc(SCc3ccc(F)cc3)ncc2Cl)s1	-1%	35%	9%	4	nt
CC1CCC(NC(=O)C2(C)CCC(=O)N2Cc2cccnc2)CC1 (configuration not stated)	-13%	-23%	-5%	28	4%
Cc1ccccc1CN1[C@H]2CCCC[C@@H]2OCCS1(=O)=O	-1%	nt	-22%	nt	nt
Fc1ccc(-c2cc(-c3ccccc3)nc(-n3cccn3)n2)cc1	-19%	?	-28%	-61*	?
CCC(=O)NC(c1ccccc1Cl)c1c(O)ccc2ccccc12 (configuration not stated)	-2%	0%	-16%	?	-1%
CCc1cc(SC#N)cc(CC)c1NC(=O)CCl	-25%	25µM*	-29%	-74*	?
C=CCn1c(CCC(O)COCCCCC)n[nH]c1=S (configuration not stated)	-20%	-11%	-11%	-97*	2%
CN(C(=O)c1cccc(NC(=O)Cc2cccc(NC(=O)C3CCCN(C(=O)CCc4ccccc4)C3)c2)c1)C1CCC1 (configuration not stated)	?	?	?	-9	3.5µM*
CS(=O)(=O)NCCSc1nnnn1-c1ccccc1	nt	4%	-8%	16	-1%
Fc1ccc(-c2cn(-c3ccccc3)c3[n+]2CCS3)cc1	i	-20%	-3%	-25	?
COc1ccc2ccccc2c1C=NN1CCCCC1	-14%	-14%	-14%	2	nt
COC(=O)N1CCC2(CCCN(Cc3ccc(C#N)cc3)C2)CC1	nt	-17%	nt	nt	nt
CCN(CC)S(=O)(=O)c1cc(OC)ccc1N=Nc1ccc(O)c2ncccc12	?	-20%	?	-97*	5µM*
CCOc1ccccc1CNC(=O)Cn1nc(C)c2c(C)n(-c3ccc(C)cc3)nc2c1=O	nt	16µM*	nt	nt	2.8µM*
Cn1c(Cc2ccccc2)nnc1SCc1cc(=O)n2ccsc2n1	-4%	18%	-2%	-63*	20%
CCn1c(=O)c(=O)[nH]c2cc(C(=O)NCc3ccc(F)cc3)ccc21	-7%	-10%	10%	-23	-11%
CC(NCc1cc(Br)ccc1OCC(=O)NCc1ccccc1)c1ccccc1 (configuration not stated)	nt	?	nt	-76*	?
N#Cc1c(NC(=O)CSc2nnc(-c3ccncc3)n2CC2CCCO2)sc2c1CCCC2 (configuration not stated)	-23%	-22%	-13%	-80*	9%
COc1ccc(/C=N/NC(=S)Nc2cccc(C(=O)O)c2)cc1OC	i	16µM*	-11%	-34	12%
O=c1[nH]c(=O)n([C@@H]2O[C@H](CO)[C@@H](O)[C@H]2O)cc1F	1.1µM*	nt	?	nt	nt
Cc1nc(C)c(-c2csc(Nc3ccc(F)cc3)n2)s1	?	-11%	-18%	-10	4.5µM*
CNc1oc(-c2ccccc2F)nc1S(=O)(=O)c1ccc(C)cc1	-20%	6%	-22%	12	31%
COc1ccccc1C(CNC(=O)c1cccc(S(=O)(=O)Nc2ccc(C)cc2)c1)N(C)C (configuration not stated)	i	7%	-24%	-76*	nt
Cc1cccc(N2CCN(C(=O)c3cn(C4CCCCC4)c(=O)c4c3c3ccccc3n4C)CC2)c1C	-23%	-7%	-13%	-16	nt
Cc1ccc(-n2c(=O)[nH]c3ncccc3c2=O)cc1	i	-11%	-3%	-25	13%
CN(/N=C\c1ccc(O)c(O)c1)c1nc(-c2ccccc2)cc(-c2ccccc2)n1	?	0%	?	94	11µM*
COc1ccccc1-c1nc(C#N)c(N2CCc3ccccc3C2)o1	nt	-10%	nt	-17	11µM*

Assay outcomes from PubChem.
